Data: PubChem BioAssay AID1159580 (chemical genetic matrix, 2015)
Out of some 5,500 compounds screened, about 2,000 (36%) were called active. Roughly 18% stayed inconclusive and do not appear here. Cut-off read from the data, not from the text of the source: active = normalized growth mostly below about 0.91 (no sharp cut-off); inconclusive = no clear call, values can overlap the other calls; inactive = mostly above about 0.92. The list shows a part of the results.

Assay: chemical genetic growth profiling, strain panel (AID 1159580);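 note: tested at 20 µM; growth read once vehicle control cultures reached saturation at 30 °C; 1 = growth at the plate median or of vehicle wells; lower values mean less growth of the strain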
Settings: S. cerevisiae deletion strains, growth OD
[1] = locus YAL040C, strain CLN3, hits give low values
[2] = locus YCL061C, strain MRC1 (second series), hits give low values
[3] = locus YDR363W, strain ESC2, hits give low values
[4] = locus YER002W, strain NOP16, hits give low values
[5] = locus YMR263W, strain SAP30, hits give low values
[6] = locus YMR307W, strain GAS1, hits give low values
[7] = locus YNL175C, strain NOP13, hits give low values
[8] = locus YNL197C, strain WHI3, hits give low values
[9] = locus YNL224C, strain SQS1, hits give low values
[10] = locus YOR083W, strain WHI5 (second series), hits give low values

Measured: normalized growth

COc1ccc2c(c1)[C@@]13CCCC[C@H]1[C@@H](C2)NCC3
inactive: [1] 0.998 | [2] 0.997 | [3] 0.951 | [4] 1.02 | locus YJR075W, strain HOC1, hits give low values 0.988 | [5] 0.992 | [6] 0.973 | [7] 0.996 | [8] 1.03 | [9] 1.01 | locus YNL322C, strain KRE1, hits give low values 0.991 | [10] 1 | locus YPL055C, strain LGE1, hits give low values 0.983 | locus YPL241C, strain CIN2, hits give low values 1

OCC1NCC(O)C(O)C1O (centres undefined)
inactive: locus YAL013W, strain DEP1, hits give low values 1.02 | [1] 1.02 | [2] 1.01 | [3] 1.04 | [4] 1.01 | locus YGR078C, strain PAC10, hits give low values 1 | [5] 1.01 | [6] 1.01 | locus YNL128W, strain TEP1, hits give low values 1.02 | locus YNL153C, strain GIM3, hits give low values 1.02 | [7] 1.02 | [8] 1.01 | [9] 0.998 | [10] 1

O=c1c(Cl)c(-n2cccn2)cnn1-c1ccc(Cl)cc1Cl
active: locus YHR030C, strain SLT2, hits give low values 0.71 | locus YLR113W, strain HOG1, hits give low values 0.691 | locus YPL256C, strain CLN2, hits give low values 0.831
inactive: locus YAR019C, strain CDC15, hits give low values 0.93 | locus YBL105C, strain PKC1, hits give low values 0.948 | locus YBR135W, strain CKS1, hits give low values 0.943 | locus YBR136W, strain MEC1, hits give low values 0.949 | locus YBR160W, strain CDC28, hits give low values 0.96 | locus YDL017W, strain CDC7, hits give low values 0.95 | locus YDL028C, strain MPS1, hits give low values 0.954 | locus YDL101C, strain DUN1, hits give low values 0.985 | locus YDL108W, strain KIN28, hits give low values 0.962 | locus YDL132W, strain cdc53, hits give low values 0.95 | locus YDL214C, strain PRR2, hits give low values 0.906 | locus YDR052C, strain DBF4, hits give low values 0.93 | locus YDR054C, strain cdc34, hits give low values 0.913 | locus YDR226W, strain ADK1, hits give low values 0.974 | locus YDR477W, strain SNF1, hits give low values 0.893 | locus YER123W, strain YCK3, hits give low values 0.722 | locus YER133W, strain GLC7, hits give low values 0.909 | locus YFL009W, strain cdc4, hits give low values 0.955 | locus YFL029C, strain CAK1, hits give low values 0.916 | locus YFR003C, strain YPI1, hits give low values 0.953 | locus YFR019W, strain FAB1, hits give low values 0.956 | locus YFR028C, strain CDC14, hits give low values 0.965 | locus YGR040W, strain KSS1, hits give low values 0.883 | locus YGR052W, strain FMP48, hits give low values 0.902 | locus YGR092W, strain DBF2, hits give low values 0.539 | locus YHR079C, strain IRE1, hits give low values 0.768 | locus YHR082C, strain KSP1, hits give low values 0.988 | locus YHR205W, strain SCH9, hits give low values 1.02 | locus YIL147C, strain SLN1, hits give low values 0.955 | locus YJL095W, strain BCK1, hits give low values 0.823 | locus YJL128C, strain PBS2, hits give low values 0.94 | locus YJL157C, strain FAR1, hits give low values 0.864 | locus YJR016C, strain ILV3, hits give low values 0.932 | locus YJR066W, strain TOR1 (second series), hits give low values 0.726 | locus YJR066W, strain TOR1, hits give low values 0.901 | locus YKL048C, strain ELM1, hits give low values 0.979 | locus YKL067W, strain YNK1, hits give low values 0.903 | locus YKL101W, strain HSL1, hits give low values 0.951 | locus YKL193C, strain SDS22, hits give low values 0.936 | locus YKL203C, strain TOR2, hits give low values 0.909 | locus YLR133W, strain CKI1, hits give low values 0.943 | locus YLR403W, strain SFP1, hits give low values 0.92 | locus YML070W, strain DAK1, hits give low values 0.917 | locus YMR001C, strain CDC5, hits give low values 0.917 | locus YMR205C, strain PFK2 (second series), hits give low values 0.926 | locus YMR277W, strain FCP1, hits give low values 0.941 | locus YNL006W, strain LST8, hits give low values 0.934 | locus YNL020C, strain ARK1, hits give low values 0.914 | locus YNL161W, strain CBK1, hits give low values 0.931 | locus YNL183C, strain NPR1, hits give low values 0.857 | locus YNL207W, strain RIO2, hits give low values 0.968 | locus YNL222W, strain SSU72, hits give low values 0.949 | locus YNL307C, strain MCK1 (second series), hits give low values 0.901 | locus YOL078W, strain AVO1, hits give low values 0.928 | locus YOL136C, strain PFK27, hits give low values 0.951 | locus YOR061W, strain CKA2, hits give low values 0.93 | locus YOR119C, strain RIO1, hits give low values 0.947 | locus YOR231W, strain MKK1, hits give low values 0.842 | locus YOR329C, strain SCD5, hits give low values 0.943 | locus YPL031C, strain PHO85, hits give low values 0.862 | locus YPL153C, strain RAD53, hits give low values 0.84 | locus YPL204W, strain HRR25, hits give low values 0.903 | locus YPL209C, strain IPL1, hits give low values 0.954 | locus YPR025C, strain CCL1, hits give low values 0.947 | locus YPR106W, strain ISR1, hits give low values 0.986 | locus YPR111W, strain DBF20, hits give low values 0.981 | strain NNK1, hits give low values 0.97 | strain TSCII, hits give low values 0.908
